# Screening results: PubChem, National Center for Advancing Translational Sciences (NCATS)
# Many of the other results were omitted from the sample, so hits are more common in it than they were.
# TbPYK inhibitor: blocks Trypanosoma brucei pyruvate kinase | Q57TT1 | TbPYK enzyme, Kinase-Glo Plus ATP luminescence, 45 min | Potency, µM (top dose mostly 76.8 µM), for the others: top-dose activity, negative = inhibition, most hits filed as inhibitors | hit rate 0.12% among 410,000 | AID 624173; note: potency is the fitted concentration of half-maximal effect; % is set by controls: 0 for no effect and ±100 for the full control effect; nearly all actives have a fitted effect of over 50% in size
#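 Screened from lowest to highest concentration, compounds were pinned into TbPYK/substrate mixtures, and ADP (130 uM final) was added. Plates sat at room temperature for 45 min prior to Kinase-Glo Plus detection by luminescence.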
# LmPK inh: inhibitors of Leishmania mexicana pyruvate kinase; purified LmPK, Kinase-Glo ATP luminescence, 1 h; Potency, µM (series often up to 57.5 µM), for inactives: at the top dose activity change, negative = inhibition, actives largely listed as inhibitors; hit rate 0.37% among 290,000; AID 1721; note: potency is the fitted concentration of half-maximal effect; % is set by controls: 0 for no effect and ±100 for the full control effect
#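 Screened at intermediate enzyme activity to detect both inhibitors and activators: LmPK at 0.1 nM, with a 0.5 nM enzyme column as activation reference. PEP 0.5 mM, ADP 0.1 mM; ATP detected by luminescence after 1 h.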
# CHX counter: counter-screen hit for Shiga toxin inhibitors, cycloheximide | cell reporter, cycloheximide protein synthesis inhibition counterscreen | max response, % | hit rate 12% among 300,000; in the data active = max response mostly above about 13%, no sharp cut-off; inactive = mostly below about 14%; note: read at 38.3 µM for the half of the compounds with a filed dose; 0% is about no effect
# RE007 growth inh: less growth of the S. pombe RE007 Vpr strain; S. pombe RE007 Vpr strain, BacTiter-Glo ATP luminescence, 24 h; Potency, µM (titrated, usually from 92.2 µM), without a hit: top-dose activity change, negative = less growth, actives largely listed as inhibitors; hit rate 0.21% among 360,000; active = well fitted falling curve with a large enough effect; inconclusive = small, poorly fitted or top-dose-only effect; inactive = no such curve, though single readings can be large or run the other way; note: potency is the fitted concentration of half-maximal effect; % is set by controls: 0 for no effect and ±100 for the full control effect; nearly all actives have a fitted effect of over 50% in size
#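 Fission yeast strain RE007, carrying one chromosomally integrated HIV-1 vpr copy, was seeded at OD 0.01 in PMG+AL medium with 23 nL pinned compound. After 24 h at 30 °C and 99% humidity, viability was read by BacTiter-Glo luminescence.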
# FBPA Giardia inh: inhibitors of Giardia lamblia fructose-1,6-bisphosphate aldolase; A8B2U2; purified Giardia FBPA; Potency, µM (doses to about 59.6 µM), for inactives: at the top dose activity, negative = inhibition, usual class: inhibitors; hit rate 0.71% among 290,000; note: potency is the fitted concentration of half-maximal effect; % is set by controls: 0 for no effect and ±100 for the full control effect; nearly all actives have a fitted effect of over 55% in size
# Target sequence (A8B2U2 whole entry, looked up): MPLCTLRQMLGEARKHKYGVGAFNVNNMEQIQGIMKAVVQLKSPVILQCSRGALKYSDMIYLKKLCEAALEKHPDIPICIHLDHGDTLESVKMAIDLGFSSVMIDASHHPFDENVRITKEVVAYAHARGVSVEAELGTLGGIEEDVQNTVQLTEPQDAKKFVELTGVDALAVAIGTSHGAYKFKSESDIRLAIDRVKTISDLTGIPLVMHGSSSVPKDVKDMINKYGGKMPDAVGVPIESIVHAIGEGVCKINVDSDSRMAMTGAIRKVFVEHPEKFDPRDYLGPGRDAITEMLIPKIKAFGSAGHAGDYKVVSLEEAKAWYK
#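 Giardia FBPA (40 nM reagent) was preincubated 10 min at RT with compound (up to 57.5 uM final), then substrate plus GAPDH/TPI/NAD/arsenate coupling system with diaphorase/resazurin was added; resorufin fluorescence (525/598 nm) was read after 20 min.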
# Shiga inhibitor: inhibitors of Shiga toxin in Vero cells; Vero cells, Shiga toxin protein synthesis inhibition reporter; inhibition, % at 38.7 µM; hit rate 9.2% among 290,000; in the data active = inhibition mostly above about 28%, no sharp cut-off; inactive = mostly below about 43%; note: 0% is about no effect
# Numbers without * were called inactive; ? = inconclusive; nt = no result given. Unless noted, calls come from the whole dose curve; as a rule, active = well fitted curve in the direction sought with a large enough effect; inconclusive = small, poorly fitted or top-dose-only effect, or another doubt; inactive = no such curve, though single readings can be large; an effect the other way counts as inactive or inconclusive.
SMILES,TbPYK inhibitor,LmPK inh,CHX counter,RE007 growth inh,FBPA Giardia inh,Shiga inhibitor
Cc1ccccc1OCc1nc2ccccc2c(=O)n1/N=C/c1cn[nH]c1-c1ccccc1,-19.8%,0.3%,7.4,-1.8%,-3.0%,30.3
O=C(Nc1ccccc1)C1Cc2ccccc2CN1C(=O)c1ccco1 (configuration not stated),-18.3%,1.6%,56.9*,18.5%,-9.4%,104.0
Cc1cc(/C(N)=N/OC(=O)Nc2ccccc2)no1,-11.5%,-11.3%,23.5*,0.2%,8.4%,42.1*
Cc1ccc(C)c(OCc2cc(C(=O)N3CCC(N4CCCC(O)C4)CC3)no2)c1 (configuration not stated),2.6%,0.4%,0.1,-3.6%,10.1%,5.7
Cn1c(NC(=O)c2cccc(Cn3cc(Cl)cn3)c2)nc2ccccc21,1.6%,-4.7%,69.2*,3.4%,15.5%,194.9*
O=C(NCc1ccccc1Cl)C(=O)c1c[nH]c2ccccc12,4.3%,1.8%,28.8*,-9.2%,-4.2%,70.7*
CCCCCCCCCCCCCCOS(=O)(=O)O,nt,nt,-5.6,nt,?,-4.3
CCOc1cccc(NC(=O)Cc2cccs2)c1,3.4%,3.4%,12.7,-8.6%,-2.9%,40.9*
O=C(c1ccncc1)c1ccc(NC(=O)c2cccs2)cc1,3.0%,4.5%,29.2*,22.6%,-16.9%,148.1*
O=C(CSc1nc2c(oc3ccccc32)c(=O)[nH]1)Nc1cccc(Cl)c1,3.0%,nt,nt,nt,nt,nt
C/C(Cn1nnc([N+](=O)[O-])n1)=N\NC(=O)c1ccc(O)cc1,-4.4%,5.5%,22.9*,7.0%,?,61.9*
Cc1ccc2c(c1)N(CC(=O)NCc1cccs1)C(=O)C(C)O2 (configuration not stated),-2.7%,0.9%,-2.6,12.2%,5.2%,12.1
COc1ccc(C(=O)N2CCN(Cc3ccccn3)CC2)cc1,-2.0%,-5.4%,-0.7,4.3%,?,3.8
COc1ccc2oc(C(=O)NNC(=O)c3ccc(F)cc3)c(C)c2c1,3.5%,nt,nt,-21.8%,nt,nt
Clc1ccccc1-c1nccc(NCc2ccccc2)n1,nt,nt,nt,nt,-4.6%,nt
Cc1ccc(NP(=O)(Oc2ccccc2)Oc2ccccc2)cc1,0.3%,nt,nt,27.5%,nt,nt
O=C1c2ccccc2C(=O)C1(c1ccccc1)N1CCN(c2cccc(C(F)(F)F)c2)CC1,-4.2%,nt,nt,nt,nt,nt
Cc1oc(-c2ccccc2)nc1Cn1c(=O)cc(-c2ccccc2)c2c(C)nn(C)c21,2.9%,nt,nt,nt,nt,nt
COc1ccc(-c2c3c(=O)n(C)c(=O)n(C)c3cn2Cc2ccccn2)cc1,-3.6%,3.9%,-2.4,14.6%,-21.2%,42.4
Cc1nn(-c2ccc(N3CCOCC3)nn2)c(C)c1CCC(=O)Nc1ccccc1,11.3%,-2.1%,25.5*,0.0%,nt,19.8
COc1ccc(NC(=O)c2cc(-c3ccccc3Cl)on2)cc1,-0.6%,2.2%,43.7*,3.9%,-7.5%,129.9*
O=C(NCC1CCCO1)c1ccc(COCC(F)(F)C(F)F)cc1 (configuration not stated),3.0%,-1.1%,19.0*,-0.7%,-0.1%,26.0
CCSc1nn2c(=O)c3ccccc3nc2s1,-12.1%,?,47.6*,?,-0.3%,85.4*
CC(=O)Nc1ccc2cc3ccc(NC(C)=O)cc3nc2c1,3.7%,2.6%,21.0*,6.8%,?,30.3
O=C(CSc1ccc(-c2ccccn2)nn1)NC1CCCCC1,3.6%,3.8%,13.8,-21.6%,?,24.8
SMILES,TbPYK inhibitor,LmPK inh,CHX counter,RE007 growth inh,FBPA Giardia inh,Shiga inhibitor
CCOC(=O)c1cn2ccc(C)cc2n1,-21.6%,-9.9%,29.0*,2.0%,-5.8%,76.8*
CCOC(=O)Cc1c(C)c2ccc(N(CC)CC)cc2oc1=O,-0.5%,-4.4%,19.3*,5.6%,-14.8%,99.9*
O=C(Nc1ccccc1)Nc1ncc([N+](=O)[O-])s1,-15.1%,?,35.0*,-13.4%,-3.5%,76.8*
O=C(Nc1ccc(Cl)c(Cl)c1)N1CCSCC1,5.4%,-0.8%,17.3,8.6%,-5.5%,36.7
O=C(NC1CC(=O)N(c2cccc(F)c2)C1)C(c1ccccc1)c1ccccc1 (configuration not stated),21.5%,nt,nt,nt,nt,nt
CCOc1ccc(NC(=O)CSc2nnc3scc(-c4ccc(Cl)cc4)n23)cc1,6.1%,nt,nt,nt,nt,nt
COc1ccc(CCNc2oc(COc3ccccc3F)nc2C#N)cc1,0.0%,-0.7%,15.5*,-2.3%,-4.8%,29.7
Clc1cc2c(nn1)Nc1ccccc1S2,2.2%,5.3%,10.8*,-0.1%,4.0%,39.1
